The nature of one assay: JC-1 mitochondrial signal, unstimulated myeloma cells – cell-based, JC-1 fluorescence, RPMI8226, 24 h, 100 nL compound, profiling panel (AID 1169). The conditions noted are these: JC-1 mitochondrial potential fluorescence, higher = more signal.
The compound `CCOC(=O)C1=CC[C@@H](c2ccccc2)N(S(=O)(=O)c2ccc(C)cc2)C1` showed a z-score of 0.84.
On the same count and under the same terms, then `CCN(CC)c1ccc(N2CC=CC34O[C@@H]5/C=C\CCC(C)OC(=O)C5[C@H]3C(=O)N(CCO)[C@@H]4C2=O)cc1` (some centres not stated), with -0.22.
Still for that read-out and setting: then `C=CCOC(=O)[C@H]1[C@@H]2C(=O)O[C@@H](c3ccccc3)[C@@H](c3ccccc3)N2[C@@H](c2ccc(OCCOC(=O)[C@H]3C[C@H]4C(=O)N[C@@H](CCCC[N+](C)(C)C)C(=O)N4[C@H]3c3cccc(OCCO)c3)cc2)[C@]12C(=O)Nc1ccc(I)cc12`, with -0.51.
`O=C1C[C@@](C(=O)NCC(F)(F)F)(c2ccc([N+](=O)[O-])cc2)[C@@H](c2ccc(CO)cc2)N1C1CCCCC1`: the z-score is 0.685.

A short description of the next assay: JC-1 mitochondrial signal, unstimulated MM1S myeloma – cell-based, JC-1 fluorescence, 24 h, 100 nL compound, profiling panel (AID 1170). As to conditions: MM1S mitochondrial potential, higher = more signal.
The compound `COC(=O)C1(Cc2ccccc2)C=C2C(=C(C(C)C)C(=O)C2C)CN1` (configuration not stated) yielded a z-score of 0.0816.
On the same count and under the same terms, then `Cc1c(NC(=O)/C(C#N)=C/C=C/c2ccccc2[N+](=O)[O-])c(=O)n(-c2ccccc2)n1C`, with -0.994.
For `[N-]=[N+]=NCc1ccccc1C[C@@]1(C(=O)NCCN2CCOCC2)N=C(c2ccc(OCCCO)cc2)O[C@@H]1c1ccccc1N=[N+]=[N-]`, the z-score was -1.12.
On the same count and under the same terms, then `C[n+]1ccc(CCCO)cc1`, with 0.0343; and `CN1C(=O)C2C=CC(C(O)c3c(F)cccc3Cl)N(Nc3ccccc3)C2C1=O` (configuration not stated), with 0.302.
Same read-out and setting: then `C=C[C@@H](C)[C@H](OC(=O)Nc1ccc(SC)cc1)c1ccc(OCCO)cc1`, with -1.13; and `CC(C)C(O)C1C=CC2C(=O)N(C)C(=O)C2N1N(c1ccccc1)c1ccccc1` (configuration not stated), with -0.387.
The same measure, in the same setting: then `O=C1c2ccccc2[C@](Cc2ccccc2I)(C(=O)NCc2ccccc2)[C@H](c2ccc(CO)cc2)N1C1CCCCC1`, with 0.551.

(Values after PubChem BioAssay.)
Also: test concentration not given here.
